Pf Dd2 growth – inhibitors of Plasmodium falciparum Dd2 growth. P. falciparum Dd2 growth, SYBR Green, 72 h; hits give low values. activity change, % at 10 µM. 2.3% of 94,000 active. AID 1159554; in the data active = activity change below about -80%; inconclusive = no clear call, values can overlap the other calls
C diff HTS – inhibitors of Clostridium difficile growth; Clostridium difficile clinical isolate growth, OD600, 24 h; hits give low values; growth activity, negative = inhibition, % at 16 µg/mL (by protocol); 0.25% of 86,000 active;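 active = mean growth activity at or below -80% and every replicate also at or below -80%; inconclusive = mean at or below -80% but some replicate above -80%; inactive = mean growth activity above -80%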;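 also: 0% = DMSO wells and -100% = levofloxacin 16 µg/mL wells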
T cruzi growth-1 – inhibitors of T. cruzi proliferation | T. cruzi beta-gal in NIH3T3, GalScreen luminescence, 90 h | inhibition, % at 8.34 µM | 5.9% of 77,000 active | AID 624255;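 active = mean inhibition above about 93%, with at least 55% of replicates each passing it, limit read from the data, passing the limit was not always enough; inconclusive = only one of those two conditions holds; inactive = neither condition holds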
T cruzi growth-2 – Trypanosoma cruzi proliferation inhibition; shares compounds with T cruzi growth-1; T. cruzi beta-gal in NIH3T3, GalScreen luminescence, 90 h; inhibition, % at 8.35 µM; 72% of 5,600 active; AID 651739;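 active = mean replicate inhibition above about 95% and at least 55% of replicates individually reaching it, limit read from the data; inconclusive = only one of the two criteria is met; inactive = neither criterion is met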
T cruzi growth-3 – inhibitors of T. cruzi proliferation | inhibition, % at 2.09 µM | 21% of 5,600 active | AID 651740 | T. cruzi beta-gal in NIH3T3, GalScreen luminescence, 90 h | shares compounds with T cruzi growth-1;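 active = mean inhibition above about 95%, with at least 55% of replicates also reaching it, limit read from the data; inconclusive = meets just one of the two conditions; inactive = meets neither condition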;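 also: plate controls were neutral control median for no effect and positive control median for full effect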
NIH3T3 tox – NIH/3T3 (mouse) viability loss | NIH/3T3 viability, CellTiter-Glo ATP luminescence, 90 h | cytotoxicity (signal decrease), % at 8.35 µM | shares compounds with T cruzi growth-1 | 14% of 5,600 active;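 active = mean signal decrease across replicates above about 35% based on untreated-well scatter, with enough replicates individually passing, limit read from the data; inconclusive = no rule stated though some were filed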;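 also: 0% = median of neutral control wells and 100% = median of positive control wells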
NIH3T3 tox 2 – kills mouse NIH/3T3 fibroblasts; AID 651744; inhibition, % at 24.9 µM; NIH/3T3 viability, CellTiter-Glo ATP luminescence, 90 h; shares compounds with T cruzi growth-1; 56% of 5,600 active;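 active = mean loss of cell viability signal at or above a set limit, and enough replicates individually reaching it; inconclusive = meets only the mean limit or only the replicate share; inactive = meets neither condition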;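 also: 0% = median of neutral control wells and 100% = median of positive control wells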
* = called active by the depositor; ? = inconclusive; . = no result given; ! = not confirmed by another sample. A selection: hits, their analogues and other compounds. The true share with any hit is near 6.8%.

SMILES	Pf Dd2 growth	C diff HTS	T cruzi growth-1	T cruzi growth-2	T cruzi growth-3	NIH3T3 tox	NIH3T3 tox 2
COc1ccc(NC(=O)N(C)C[C@H]2OCCCC[C@@H](C)Oc3ccc(NC(=O)Nc4ccc(C(F)(F)F)cc4)cc3C(=O)N([C@H](C)CO)C[C@@H]2C)cc1	-23.1	0.9	108.4*	111.2*	106.0*	-1.9	25.6*
CN1C(=O)c2cc(NC(=O)C3CC3)ccc2OC[C@@H]2O[C@H](CC(=O)NCCN3CCCC3)CC[C@@H]21	2.2	-3.5	?	72.1	87.9	6.6	-6.2
C[C@H](O)C#Cc1ccc([C@@H]2[C@@H](CO)N3CCCCN(C(=O)c4ccc5c(c4)OCO5)C[C@@H]23)cc1	3.9	-8.8	97.5*	105.2*	32.4	31.1	44.0*
COc1ccc2c3c(n(C)c2c1)[C@@H](CO)N(C(=O)CN1CCOCC1)CC31CN(C(=O)C2CC2)C1	-8.2	-6.9	.	.	.	.	.
C[C@H]1CN([C@@H](C)CO)S(=O)(=O)c2ccc(C#CCN(C)C)cc2O[C@H]1CN(C)C(=O)C1CC1	-3.7	-2.3	89.5	.	.	.	.
Cc1ccc(S(=O)(=O)N[C@H]2CC[C@@H](CC(=O)NCCN3CCCCC3)O[C@@H]2CO)cc1	8.1	-5.1	10.2	.	.	.	.
COCC#Cc1ccc([C@@H]2[C@H](CO)N3CCCCN(Cc4cncnc4)C[C@@H]23)cc1	19.2	-4.0	?	?	34.0	-2.6	-9.8
C[C@@H]1CCCCO[C@H](CN(C)CC2CCCCC2)[C@@H](C)CN([C@H](C)CO)C(=O)c2cc(NC(=O)Nc3ccc(F)cc3)ccc2O1	-56.7	11.4	39.4	.	.	.	.
CCCC#Cc1ccc([C@H]2[C@H](C#N)N(C(=O)C3CC3)[C@H]2CO)cc1	-23.8	-0.7	105.7*	107.0*	89.1	-3.6	32.0*
CCCNC(=O)C[C@H]1C[C@H]2c3cc(NC(=O)Nc4ccc(F)cc4)ccc3O[C@H]2[C@H](CO)O1	6.8	1.0	42.3	.	.	.	.
CNC(=O)C[C@H]1CC[C@H]2[C@@H](COC[C@@H](O)CN2C(=O)c2ccc3c(c2)OCO3)O1	12.9	0.4	.	.	.	.	.
COc1ccc2c3c([nH]c2c1)[C@@H](CO)N(C(C)=O)CC31CCN(C(=O)CN2CCOCC2)CC1	19.3	0.9	.	.	.	.	.
Cc1ccc(S(=O)(=O)N2C[C@H](O)COC[C@@H]3O[C@H](CC(=O)N[C@@H]4CCN(Cc5ccccc5)C4)CC[C@H]32)cc1	-18.7	.	67.5	.	.	.	.
C[C@@H]1CCCCO[C@@H](CN(C)C(=O)Cc2ccccc2)[C@H](C)CN([C@@H](C)CO)C(=O)c2cc(NS(=O)(=O)c3ccc(Cl)cc3)ccc2O1	6.2	138.0	99.7*	106.0*	73.8	2.9	46.6
C[C@@H]1CN([C@@H](C)CO)C(=O)c2cc(NC(=O)C3CCCCC3)ccc2O[C@@H]1CN(C)Cc1ccc(Cl)c(Cl)c1	1.4	18.9	?	103.0*	94.5	11.7	39.3*
COc1ccccc1NC(=O)N(C)C[C@@H]1Oc2ncc(C#CCN(C)C)cc2C(=O)N([C@H](C)CO)C[C@H]1C	15.9	-0.3	-3.7	.	.	.	.
Cc1ccc(S(=O)(=O)N[C@H]2C=C[C@@H](CC(=O)NCc3ccccc3F)O[C@H]2CO)cc1	21.4	.	-75.6	.	.	.	.
C[C@H](O)C#Cc1ccc([C@@H]2[C@H]3CN(C(=O)c4ccc5c(c4)OCO5)CCCCN3[C@H]2CO)cc1	16.9	-7.6	32.5	.	.	.	.
CCCC(=O)Nc1ccc2c(c1)C(=O)N(C)[C@H]1CC[C@@H](CC(=O)N3CCc4ccccc4C3)O[C@@H]1CO2	-5.4	2.2	25.2	.	.	.	.
Cc1ccc(-c2ccc([C@@H]3[C@H]4CN(C(=O)Nc5cccc(F)c5)CC(=O)N4[C@H]3CO)cc2)cc1	-13.2	23.9	.	.	.	.	.
C[C@H](CO)N1C[C@H](C)[C@H](CN(C)CC2CC2)Oc2c(NC(=O)Nc3ccc(C(F)(F)F)cc3)cccc2C1=O	-52.6	8.0	118.4*	100.7*	99.8*	-16.2	29.4
CCCC(=O)Nc1ccc2c(c1)C(=O)N(C)C[C@H](OC)[C@@H](C)CN(C(=O)c1ccncc1)[C@H](C)CO2	18.4	8.4	10.6	.	.	.	.
COc1cccc(S(=O)(=O)N(C)C[C@@H]2Oc3ncc(C#CCC(C)C)cc3C(=O)N([C@@H](C)CO)C[C@H]2C)c1	-53.8	1.0	111.2*	107.4*	85.3	-0.8	76.5*
CO[C@@H]1CN(C)C(=O)c2cc(NC(=O)C3CCCCC3)ccc2OC[C@H](C)NC[C@@H]1C	-56.6	.	42.1	.	.	.	.
CO[C@@H]1CN(C)C(=O)c2cc(NC(=O)C3CCOCC3)ccc2OC[C@@H](C)N(CC2CC2)C[C@H]1C	4.5	.	9.7	.	.	.	.
SMILES	Pf Dd2 growth	C diff HTS	T cruzi growth-1	T cruzi growth-2	T cruzi growth-3	NIH3T3 tox	NIH3T3 tox 2
O=C(c1ccc(F)cc1)N1CC[C@H]2[C@H](CO)Nc3ccc(C#Cc4ccccc4F)cc3[C@H]21	-69.1	68.9	.	.	.	.	.
C[C@@H]1CCCCO[C@H](CN(C)Cc2ccc(C(=O)O)cc2)[C@@H](C)CN([C@H](C)CO)C(=O)c2cc(NC(=O)Cc3ccccc3)ccc2O1	68.9	-11.0	-34.3	.	.	.	.
C[C@@H]1CN([C@@H](C)CO)S(=O)(=O)c2ccc(C#CC3CC3)cc2O[C@H]1CN(C)C(=O)Nc1cc(F)ccc1F	-36.6	.	104.0*	106.1*	70.5	37.7*	32.5*
CN1CCN(C(=O)C[C@@H]2C[C@H]3c4cc(NC(=O)Nc5ccccc5F)ccc4O[C@H]3[C@H](CO)O2)CC1	-12.1	1.0	11.7	.	.	.	.
Cc1ccccc1S(=O)(=O)N(C)C[C@H]1OCc2ccccc2-c2c(n(C)c3ccccc23)C(=O)N([C@H](C)CO)C[C@@H]1C	-64.2	.	?	96.3*	56.3	-17.4	24.1*
C[C@@H]1CN([C@@H](C)CO)C(=O)Cc2cc(NC(=O)NC3CCCCC3)ccc2O[C@H]1CN(C)C(=O)Nc1ccccc1	-26.1	-4.9	16.0	.	.	.	.
Cc1ccc(S(=O)(=O)N(C)C[C@H]2Oc3c(NC(=O)C4CCCCC4)cccc3C(=O)N([C@@H](C)CO)C[C@@H]2C)cc1	-39.4	0.2	29.6	.	.	.	.
C[C@@H]1CCCCO[C@@H](CN(C)S(C)(=O)=O)[C@@H](C)CN([C@H](C)CO)C(=O)c2cc(N(C)C)ccc2O1	12.0	-2.7	100.7*!	3.1	-21.5	-11.5	-11.4
C[C@H]1CN([C@@H](C)CO)S(=O)(=O)c2ccc(C#CC(C)(C)O)cc2O[C@@H]1CN(C)Cc1ccncc1	-24.2	-2.6	52.4	.	.	.	.
Cc1noc(C)c1S(=O)(=O)Nc1ccc2c(c1)C(=O)N([C@H](C)CO)C[C@H](C)[C@@H](CN(C)C(=O)Nc1cccc3ccccc13)OCCCC[C@@H](C)O2	-52.4	14.2	58.5	.	.	.	.
C[C@@H]1CCCCO[C@H](CN(C)C(=O)Cc2ccccc2)[C@@H](C)CN([C@@H](C)CO)C(=O)c2cc(NC(=O)C3CCCCC3)ccc2O1	-65.1	-6.0	35.3	.	.	.	.
C[C@H](CO)N1C[C@H](C)[C@@H](CN(C)C(=O)Nc2ccc(F)cc2)Oc2cc(-c3ccncc3)ccc2S1(=O)=O	-32.2	2.7	93.3	.	.	.	.
